Measured values as given in the supplement of paper PMC6555819.

Columns and labels:
Test in all cases: PBM binding z-score (relative to random genomic background probes); higher = stronger binding; sequences stand for … in GC…GCGATTGACAGCGTAGAATGAAGG
[1] = test system: PPARg:RXRa DBDmut IVT, anti-RXR (DBD mutation: RXRa K156A/R161A, NR concentration 270 nM, RXRa partner concentration 90 nM)
Summary of the method: (§1)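 Custom Agilent 4×180K protein-binding microarrays carried double-stranded probes. Their 34-nt variable regions held direct-repeat seeds, single-nucleotide variants, half-site ablations and random human genomic background sequences. Arrays were incubated 1 h with ligand-free nuclear receptor dimers in PBS pH 7.4, 2% milk, 0.02% Triton X-100, 1 mM DTT, 0.2 mg/mL BSA and 0.4 mg/ml salmon testes DNA. Antibodies against each partner (one per run) detected binding, and scanned fluorescence was regression-normalized. Binding z-scores use random background probes as reference.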

[2] = test system: PPARg:RXRa IVT, anti-PPARg (NR concentration 270 nM, RXRa partner concentration 90 nM)
Summary of the method: as §1

[3] = test system: PPARg homodimer (NR concentration 180 nM)
Summary of the method: as §1

[4] = test system: PXR:RXRa (NR concentration 270 nM, RXRa partner concentration 90 nM)
Summary of the method: as §1

[5] = test system: PXR homodimer (NR concentration 270 nM)
Summary of the method: as §1

[6] = test system: RARa:RXR (NR concentration 270 nM, RXRa partner concentration 90 nM)
Summary of the method: as §1

[7] = test system: RARa homodimer (NR concentration 270 nM)
Summary of the method: as §1

[8] = test system: RARb:RXRa (NR concentration 270 nM, RXRa partner concentration 90 nM)
Summary of the method: as §1

[9] = test system: RARb homodimer (NR concentration 270 nM)
Summary of the method: as §1

[10] = test system: RARg:RXRa (NR concentration 270 nM, RXRa partner concentration 90 nM)
Summary of the method: as §1

[11] = test system: RARg homodimer (NR concentration 270 nM)
Summary of the method: as §1

[12] = test system: RXRa DBDmut IVT, anti-RXR (DBD mutation: RXRa K156A/R161A, NR concentration 90 nM)
Summary of the method: as §1

[13] = test system: RXRa homodimer (NR concentration 180 nM)
Summary of the method: as §1

[14] = test system: THRa:RXRa (NR concentration 90 nM, RXRa partner concentration 90 nM)
Summary of the method: as §1

[15] = test system: THRa homodimer (NR concentration 90 nM)
Summary of the method: as §1

[16] = test system: VDR homodimer (NR concentration 270 nM)
Summary of the method: as §1

Sequence	PBM binding z-score [1]	PBM binding z-score [2]	PBM binding z-score [3]	PBM binding z-score [4]	PBM binding z-score [5]	PBM binding z-score [6]	PBM binding z-score [7]	PBM binding z-score [8]	PBM binding z-score [9]	PBM binding z-score [10]	PBM binding z-score [11]	PBM binding z-score [12]	PBM binding z-score [13]	PBM binding z-score [14]	PBM binding z-score [15]	PBM binding z-score [16]
TCGAGTAGGTTACGGGGGCATTAAGGGATGAAGA	4.98	6.1	1.98	2.76	1.24	2.79	0.727	2.59	1.91	3.09	2.32	1.61	2.56	2.83	0.949	2.81
CTATGTAGGTTAAGGGGGTCATTCATTTTGAAAG	7.22	7.67	2.86	5.45	5.06	5.94	1.58	3.38	3.81	4.91	3.98	2.28	5.74	3.64	1.93	5.01
CTATGTAGGATAAGGGGGTCATTCAGTTTGAAAG	4.4	5.24	3.61	5.75	11.1	5.73	2.91	3.27	3.71	4.18	2.98	2.23	5.45	3.75	1.96	6.25
TAGAGTAGGTTACGGGGGCATTCAGGGATGAAGA	5.84	6.92	2.22	3.17	2.11	3.35	1.56	2.85	2.5	3.43	2.77	2.08	3.21	3.99	1.75	3.81
CCGAGTAGGATACGAGGGGGCATTCAGTGCGAAT	0.37	0.975	0.513	2.31	3.26	1.78	-0.298	0.887	1.17	1.37	0.779	0.527	0.919	1.97	-0.158	2.57
CCGAGTAGGTTACGAGGGGGCATTCAGTGCGAAT	4.8	4.49	2.04	5.02	6.02	3.43	0.391	2.2	2.12	3.18	2.54	1.15	2.18	3.83	0.272	3.79
TCGAGTAGGTTACGGGGGCATGCAGGGATGAAGA	5.07	5.87	1.59	2.75	0.876	2.91	0.522	2.5	2.19	3.5	2.31	1.35	2.78	3.28	0.997	1.92
TCGAGTAGATTACGGGGGCATTCAGGGATGAAGA	2.06	2.81	0.745	2.52	1.38	2.08	0.218	1.37	1.26	1.41	0.834	1.65	1.35	3.66	0.874	3.02
CTATGTAGGTTAAGGGGGTCATACAGTTTGAAAG	7.64	7.1	3.8	5.63	8.43	5.95	2.55	3.77	3.95	5.39	4.06	2.32	6.26	4	2	5.41
CCGAGTAGGCTACGAGGGGGCATTCAGTGCGAAT	2.33	1.4	0.546	2.05	3.02	1.31	-0.663	0.81	0.928	1.09	0.795	0.409	0.458	1.79	-0.405	2.19
CCGAGTAGGTTACGAGAGGGCATTCAGTGCGAAT	4.61	3.37	2.29	5.07	6.97	2.08	-0.345	1.66	1.65	1.75	1.42	0.522	1.39	3.76	-0.738	2.06
TCGATTAGGTTACGGGGGCATTCAGGGATGAAGA	5.15	5.84	2.49	3.63	2.83	3.51	1.32	3.28	2.92	3.79	3.07	2.95	3.17	4.36	2.54	4.05
TCGAGTATGTTACGGGGGCATTCAGGGATGAAGA	2.87	3.97	0.827	2.87	1.12	2.43	0.107	2.01	1.62	2.19	1.29	2.11	1.67	3.98	1.12	3.01
TCGAGTAGGTTACGGGGGCATTCATGGATGAAGA	5.12	5.88	1.86	3.32	1.27	2.88	0.144	2.51	2.23	3.37	2.71	1.74	2.93	2.63	1.13	3.57
CTATGTAGGTTAAGGTGGTCATTCAGTTTGAAAG	7.1	7	1.36	0.913	0.758	0.941	0.483	1.53	1.42	1.02	1.05	0.518	1.08	1.36	0.282	0.721
CTATGTAGGTTTAGGGGGTCATTCAGTTTGAAAG	3.47	4.95	3.1	5.4	9.15	5.1	1.56	2.93	3.42	4.23	3.14	2.35	4.8	3.52	1.9	5.35
CGATGTAGGTTAAGGGGGTCATTCAGTTTGAAAG	7.27	7.49	5.88	6.1	13.5	6.18	4.27	3.65	3.87	5.19	4.02	2.93	5.85	3.81	2.8	6.65
